Screens from PubChem BioAssay.
A selection: hits, their analogues and other compounds. The true share with any hit is near 7%.
ATXN viability = reduces viability in counter-screen for ATXN expression inhibitors. S2 cells (HEK-293 line with an ATXN2-luciferase reporter) viability, CellTiter-Fluor protease fluorescence, 24 h. Potency, µM (highest dose often 56.7 µM), actives largely listed as cytotoxic. 0.49% of 400,000 active. AID 651635; further: nearly all actives have a fitted effect of over 40% in size
a7 integrin act = integrin-mediated muscular dystrophy alleviation activation. 0.064% of 350,000 active. alpha7betagal myoblasts, beta-gal FDG fluorescence, 48 h. Potency, µM (highest dose often 38.3 µM), actives largely listed as activators; further: nearly all actives have a fitted effect of over 60% in size
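Alpha7betagal+/- myoblasts (passage 13) were plated 16-24 hr, then exposed to compounds (1:260 dilution of DMSO stock) for 48 hours at 37C. After MPER lysis, β-galactosidase reporter activity was read as FDG fluorescence (ex 480/em 540) after 30 minutes.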
ATXN2 expr inh = inhibitors of ATXN2 expression; HEK-293 ATXN2-luciferase reporter, luminescence, 24 h; Potency, µM (doses to about 57 µM), hits mostly inhibitors; 0.72% of 360,000 active; further: nearly all actives have a fitted effect of over 55% in size
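ATXN2-luciferase reporter cells (luciferase flanked by upstream and downstream ATXN2 gene portions) were treated 24 h at 37 °C with compounds at up to 57 uM. SteadyGlo luminescence gave expression; GF-AFC fluorescence gave viability.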
IL-1B inflam inh = blocks inflammasome-driven IL-1 beta release; THP-1 LPS/ATP IL-1B secretion, AlphaLISA, 16 h; hits give low values; 4.7% of 360,000 active; activity change, % at 57.5 µM; in the data active means activity change below about -50%; inconclusive means mostly about -30% to -49%
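Secreted IL-1B measured by AlphaLISA bead assay after 16 h compound exposure of THP-1 cells; compounds (final up to 57.5 uM) added 1 h before LPS (250 ng/mL) and ATP (1.25 mM) stimulation; lower signal means less secretion.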
DRD3 agonist = activates the human D3 dopamine receptor; D3R DiscoveRx beta-arrestin cells, luminescence, 90 min; max activation, %; P35462; 0.58% of 410,000 active; in the data active means max activation above about 30%
Target sequence (P35462 whole entry, looked up): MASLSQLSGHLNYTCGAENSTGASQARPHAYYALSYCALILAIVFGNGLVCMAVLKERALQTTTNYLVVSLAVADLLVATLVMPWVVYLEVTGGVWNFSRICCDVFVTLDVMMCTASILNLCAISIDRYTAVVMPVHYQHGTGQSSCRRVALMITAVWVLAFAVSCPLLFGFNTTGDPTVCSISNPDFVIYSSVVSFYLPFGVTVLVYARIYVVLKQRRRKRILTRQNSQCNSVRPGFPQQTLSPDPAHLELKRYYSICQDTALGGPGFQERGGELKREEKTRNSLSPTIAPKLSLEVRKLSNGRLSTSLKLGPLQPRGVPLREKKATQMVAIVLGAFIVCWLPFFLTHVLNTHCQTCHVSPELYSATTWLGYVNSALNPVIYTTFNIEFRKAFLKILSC
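Cells at 1500/well, incubated overnight, then treated with pinned compounds (dopamine as control) for 90 min at 37 degrees C. DiscoveRx reagent added for 30 - 60 minutes at room temperature; luminescence read.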
D3 antag = D3 dopamine receptor (human) antagonism | P35462 | D3R cells, DiscoveRx beta-arrestin luminescence, antagonist mode; hits give low values | max response, negative = inhibition, % | 2.5% of 360,000 active | AID 652054; in the data active means max response below about -50%; inconclusive means no clear call, values can overlap the other calls
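Cells plated overnight at 1500 cells/well, then exposed to library compounds with dopamine controls for 90 minutes at 37 degrees C. DiscoveRx reagent added for 30–60 minutes at room temperature; luminescence read, quantitative HTS format.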
Each line names hits and unclear results; the compound was inactive in the other large screens. Unless noted, the call rests on the fitted dose curve; in most records, active means well fitted curve in the direction sought with a large enough effect; inconclusive means small, poorly fitted or top-dose-only effect, or another doubt; inactive means no such curve, though single readings can be large; an effect the other way counts as inactive or inconclusive.

CCOC(=O)COc1ccc(C2NC(C(=O)O)CS2)cc1 (centres undefined)	none
COc1ccc(NC(=S)NCCCN2CCCC2)cc1Cl	none
Cc1nnc(NC(=O)c2nc(SCc3ccccc3F)ncc2Cl)s1	none (no result: a7 integrin act, IL-1B inflam inh, D3 antag)
O=C(CC1N=C2c3ccccc3N=C(SCC(=O)Nc3ccccc3F)N2C1=O)NCc1cccs1 (centres undefined)	none (no result: a7 integrin act, IL-1B inflam inh, D3 antag)
C/C(=N/NC(=O)CNc1ccc(C)cc1)c1ccc(Cl)cc1	none
CN(C)CCOc1ccc(-c2c(-c3ccccc3)sc3ccccc23)cc1	ATXN viability inconclusive, ATXN2 expr inh 20µM, IL-1B inflam inh inconclusive
CC(C)(C)c1ccc(NC(=O)N2CCCN(c3c(Cl)cncc3Cl)CC2)cc1	ATXN2 expr inh inconclusive, IL-1B inflam inh -64.6, D3 antag inconclusive
COc1cc(C2CC(=O)Oc3c(C(CCN4CCOCC4)c4ccc(N(C)C)cc4)c(OC)cc(OC)c32)cc(OC)c1OC (centres undefined)	none
COc1cccc(/C=N/NC(=O)c2oc3nc(-c4ccccc4)cc(-c4ccco4)c3c2N)c1	IL-1B inflam inh -58
Cc1ccccc1C(=O)NC1CCSC1=O (centres undefined)	none (no result: ATXN2 expr inh)
Cc1ccc(NC(=O)CCCC2CCCCC2)c(O)c1	a7 integrin act inconclusive
CC(C)CC1C(=O)N(Cc2cn(CCC3OCCCO3)nn2)CCS(=O)(=O)N1Cc1ccc(-c2ccc(F)cc2)cc1 (centres undefined)	ATXN viability inconclusive
COc1ccc(C(=O)Nc2ccccc2[N+](=O)[O-])cc1S(=O)(=O)N1CCOCC1	IL-1B inflam inh -61.8
Cc1ccc(NC(=O)C2C3C=CC4(O3)C2C(=O)N(CCCN2CCCC2)C4C(=O)NC2CCCCC2)cc1Cl (centres undefined)	none
CCN(c1ccccc1)S(=O)(=O)c1cccc(C(=O)NCC(c2cccs2)N(C)C)c1 (centres undefined)	D3 antag -56
CCOC(=O)N1CCN(CC(=O)Nc2c(C(=O)OC)[nH]c3cccc(Cl)c23)CC1	DRD3 agonist 40, D3 antag inconclusive
COc1ccc(NC(=S)N(CCCN2CCCC2)Cc2cccn2Cc2ccc(Cl)cc2)cc1Cl	IL-1B inflam inh -52, D3 antag inconclusive (no result: ATXN viability, ATXN2 expr inh)
COc1ccc(NC(=O)CN2CCC(n3c(C)nc4cc(F)ccc43)CC2)c(OC)c1	DRD3 agonist 132
CN(C)CCCN1c2ccc(O)cc2Sc2ccc(Cl)cc21	ATXN viability inconclusive, D3 antag -109.6 (no result: ATXN2 expr inh)
Cc1ccc(CSCc2nc3ccccc3[nH]2)cc1	IL-1B inflam inh -98.5
COC(=O)CSc1nc(N)c2c3c(sc2n1)C(c1ccccc1)SC(c1ccccc1)C3 (centres undefined)	ATXN2 expr inh inconclusive, IL-1B inflam inh -99.7, D3 antag inconclusive (no result: ATXN viability)
CC1CC(C)CN(C(=O)CNC(=O)c2sc3ccccc3c2Cl)C1 (centres undefined)	IL-1B inflam inh -57.4
CC(C)CNC(=O)C1(C)CCCN1C(=O)c1cncc(Br)c1 (centres undefined)	none (no result: a7 integrin act)
O=C(OCc1ccccc1)/C(=C/c1cccc([N+](=O)[O-])c1)NC(=O)c1ccco1	IL-1B inflam inh -50
Cn1cc(CN2CCCCC2CO)c(-c2ccc(Oc3ccccc3)cc2)n1 (centres undefined)	IL-1B inflam inh inconclusive
COc1ccc2cc(C(=O)C3CCCN(Cc4ccccn4)C3)ccc2c1 (centres undefined)	ATXN viability inconclusive
Cc1nnc2n(Cc3ccccc3)c(=O)c3c4c(sc3n12)COC(C(C)C)C4 (centres undefined)	none
CCc1cccc(CC)c1NC(=O)COC(=O)CC1c2ccccc2CCN1S(=O)(=O)c1ccccc1 (centres undefined)	none
CC(C)(C)NS(=O)(=O)c1ccc(N2C(=O)c3ccccc3C2=O)cc1	none (no result: ATXN viability, ATXN2 expr inh)
CCC(C)N(CCNC(=O)c1ccc2c(c1)NC(=O)c1ccccc1S2)C1CCCCC1 (centres undefined)	ATXN viability inconclusive, ATXN2 expr inh inconclusive, IL-1B inflam inh -86
COc1cc2c(-c3ccccc3C)nc3c(c(C)nn3-c3ccccc3)c2cc1OC	DRD3 agonist 41.4 (no result: a7 integrin act, IL-1B inflam inh, D3 antag)
O=C(Oc1ccccc1/C=C\C(=O)c1cc2ccccc2o1)c1ccccc1	ATXN viability inconclusive, ATXN2 expr inh inconclusive
Cc1cc(S(=O)(=O)NCc2ccc(S(N)(=O)=O)cc2)c(C)s1	none
O=c1[nH]cnc2sc3c(c12)CCN(Cc1ccccc1)C3	DRD3 agonist 74.2
CC(=O)c1cccc(Nc2cc(C)nc3ccccc23)c1	none
CCn1c(C(=O)NCCCN2CCc3ccccc3C2)cc2sccc21	ATXN viability inconclusive, D3 antag -73
Cc1cccc(N2CCN(CC3CCCCC3)CC2)c1C	ATXN viability inconclusive, ATXN2 expr inh inconclusive, D3 antag -97.5
O=C(CCCN1CCN(c2ccccn2)CC1)c1ccc(F)cc1	none (no result: a7 integrin act)
Cc1ccccc1Nc1nc(-c2cccnc2)nc2ccccc12	none
Cc1ccc(SCc2nc3ccccc3[nH]2)cc1	none
Oc1ccc(CN2CCCCC2)nc1-c1ccccc1	D3 antag -52
COc1ccccc1N1CCN(CCCCN2C(=O)C3CCCCN3C2=O)CC1 (centres undefined)	D3 antag -77
CC(=O)N1CCCC1C(=O)O (centres undefined)	none (no result: a7 integrin act)
O=C(Nn1c(O)c(C=C2N=c3ccccc3=N2)sc1=S)c1ccccc1Cl	a7 integrin act inconclusive, IL-1B inflam inh inconclusive, D3 antag -55
COc1ccc(NC(=O)c2ccc(-c3nn(C)c(=O)c4ccccc34)cc2)cc1	none
CC(C)C1C(C#N)=C(N)Oc2n[nH]c(-c3ccc4ccccc4c3)c21 (centres undefined)	ATXN viability inconclusive
CC(C)C[C@H](NC(=O)CNC(=O)c1cc(Cl)ccc1Cl)B(O)O	ATXN2 expr inh 0.31µM (no result: ATXN viability, a7 integrin act, IL-1B inflam inh, DRD3 agonist, D3 antag)
CCN1CCN(C(=O)Cn2ncc3c4ccccc4n(Cc4ccccc4)c3c2=O)CC1	ATXN viability inconclusive (no result: a7 integrin act, IL-1B inflam inh, D3 antag)
CCN(CC)CCCn1c2c(c(SCC(=O)Nc3cccc4ccccc34)nc1=O)CCC2	none
COc1ccc2[nH]c(C(=O)O)c(NC(=O)c3ccccc3[N+](=O)[O-])c2c1	none
Cc1ccc(-c2ncccc2OC(=O)C23CC4CC(CC(C4)C2)C3)cc1	none
CC(C)C[C@H]1CN([C@@H](CC(C)C)CN2CCC[C@@H]2CN2C(=S)NC[C@@H]2Cc2ccc(O)cc2)C(=S)N1CCc1ccccc1	ATXN viability inconclusive, ATXN2 expr inh inconclusive, IL-1B inflam inh inconclusive (no result: a7 integrin act)
